In PubChem BioAssay AID488789 (Broad Institute, 2010):
Results with a measured potency or affinity are listed apart. Records with an inconclusive call do not appear. Calls of active or inactive are those of the source.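 How the source made its calls: active means samples whose fitted half-maximal inhibition concentration is no more than ten times the top valid dose tested; inconclusive means flat response between -70 and -30, or invalid curve fit; inactive means flat within 30 of zero, potency above limit, or signal rising.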

The compounds below were run against Trypsin (Sus scrofa) (UniProt P00761) (assay: porcine trypsin inhibitors, dose response, selectivity assay for Rce1 protease inhibitor project, biochemical, quenched peptide fluorescence, cherry-pick (AID 488789)). Details: quenched peptide cleavage fluorescence; series mostly up to 10 µM; activity change, negative = inhibition: at the top concentration.
Trypsin (Sus scrofa), sequence (P00761 whole entry, looked up): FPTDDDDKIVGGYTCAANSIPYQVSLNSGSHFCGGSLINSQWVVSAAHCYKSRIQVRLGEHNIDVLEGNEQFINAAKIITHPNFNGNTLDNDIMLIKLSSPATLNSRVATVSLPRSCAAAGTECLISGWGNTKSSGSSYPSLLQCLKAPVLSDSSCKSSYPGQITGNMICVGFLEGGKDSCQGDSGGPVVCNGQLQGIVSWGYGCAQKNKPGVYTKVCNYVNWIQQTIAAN

Activity change, negative = inhibition, inactive:
CCN(CC)CCN(C(=O)c1cc2ccccc2cc1OC)c1nc2ccc(F)cc2s1 -2.96%, CCN(CC)c1ccc(C(=O)c2ccccc2C(=O)O)c(O)c1 -0.441%, CN1CCN(CCCNC(=O)c2cc3c(-c4ccc(Cl)cc4)nn(C)c3s2)CC1 -4.72%, CCOc1cccc(-c2nn(-c3ccccc3)cc2/C=C(/C#N)C(=O)NCCCn2ccnc2)c1 4.11%, COc1ccc(-c2cc(C(=O)N3CCN(c4ccccc4)CC3)c3ccccc3n2)cc1 -3.79%, O=[N+]([O-])c1ccc(-c2cnc(SC(c3ccccc3)c3ccccc3)[nH]2)cc1 -3.79%, O=C(CN1CCC(NC(=O)c2ccc(Br)cc2)CC1)NCc1cccs1 5.08%, COc1ccc(Br)cc1C(=O)Nc1cc(C)cc(C)c1 13.5%, CC(=O)OCC(=O)[C@@]12OC3(CCCC3)O[C@@H]1C[C@H]1[C@@H]3CCC4=CC(=O)C=C[C@]4(C)[C@@]3(F)[C@@H](O)C[C@@]12C 17.7%, O=C(C(Cc1ccccc1)N1C(=O)c2ccccc2C1=O)N1c2ccccc2CCc2ccccc21 (configuration not stated) 1.44%, CCc1cc(=O)oc2cc(OCC(=O)N3CCC(C(=O)O)CC3)ccc12 -6.59%, CCCCN(C)CCNC(=O)c1cc2c(-c3cccc(OC)c3)nn(C)c2s1 -9.5%, O=C(Cn1c2ccccc2c(=O)c2ccccc21)Nc1ccccc1F -4.99%, Cc1cccc(NC(=O)c2cc(S(=O)(=O)N3CCCCC3)c[nH]2)c1C 2.57%, Cc1ccc(NS(=O)(=O)c2ccc(NC(=O)N3CCCCC3)cc2)cc1 -2.65%, CC(=O)NC(Cc1c[nH]c2ccccc12)C(=O)O (configuration not stated) 9.84%, CC(=O)N(C)c1ccc(NC(=O)/C=C/c2ccccc2Cl)cc1 6.67%, COc1ccc(OCC(=O)NS(=O)(=O)c2ccc(Cl)cc2)cc1 16.6%, CN1CCN(C(=S)NC(=O)c2ccccc2Cl)CC1 2.37%, CCCn1c(O)c(N=NC(=O)CNC(=O)Cc2ccc(OC)cc2)c2ccccc21 13.3%, COC(=O)Cn1c(CCC(=O)O)ccc1-c1ccccc1 -7.92%, COc1ccc(N2CCN(C(=O)c3cc(-c4cccs4)nc4ccccc34)CC2)cc1 -3.39%, N#Cc1c(OCC(=O)c2ccccc2)nc2c(c1-c1ccco1)CCc1ccccc1-2 6.46%, CCOC(=O)c1c(NC(=O)COc2ccccc2F)sc2c1CC(C)(C)NC2(C)C 0.00696%, N#CC(C#N)=C1NC(N)=C(C#N)C(c2ccccc2)=C1C#N -9.18%, CC(C)c1cccc(OCC(=O)Nc2ccc(S(=O)(=O)Nc3ccccn3)cc2)c1 5.03%, COc1ccccc1NC(=O)/C(=C\c1cccnc1)NC(=O)c1ccc(C)cc1 1.96%, O=S(=O)(c1ccccc1)c1nc(-c2ccco2)oc1N1CCCCC1 3.48%, Cc1ccc(-c2nc(SCC(=O)N(C)C3CCS(=O)(=O)C3)[nH]c2-c2ccc(C)cc2)cc1 (configuration not stated) -6.71%, O=C(Nc1ccccc1N1CCOCC1)C1CCN(S(=O)(=O)c2ccc(F)cc2)CC1 0.788%, CCC(=O)Nc1cc(-c2nn(CC(=O)N3CCCCC3)c(=O)c3ccccc23)ccc1N1CCOCC1 -2.62%, CC(C)c1c(C(=O)N/N=C/c2c[nH]c3ccccc23)nnn1-c1nonc1N -3.47%, NC(=O)[C@@H]1CC2(CC(c3cccc(NC(=O)CC(c4ccccc4)c4ccccc4)c3)=NO2)CN1C(=O)c1ccc(Cl)cc1 (some centres not stated) 9%, COc1ccc(C2c3c(ncn(CCCO)c3=N)Oc3ccc4ccccc4c32)cc1 (configuration not stated) 0.00832%, COc1ccc(-c2cc(C(F)(F)F)nc(SCC(=O)N(C)Cc3cn(C)nc3C)n2)cc1OC -7.78%, CCOc1ccc2[nH]c(=O)c(CN(CCN3CCOCC3)Cc3nnnn3C(C)(C)CC)cc2c1 3.69%, COc1ccc(-n2c(SCc3ccc([N+](=O)[O-])cc3)nnc2-c2ccc(C)cc2)cc1 1.2%
